Test system: LOC_OS07G07230-cb001
Assay: thermal shift delta Tm vs DMSO control; higher = stronger stabilization (binding)
Settings: 12.5 µM; protein concentration 2 µM
Summary of the method: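 Rice kinase domain constructs were expressed in E. coli, purified, and tested by differential scanning fluorimetry with compound added in DMSO. Each well of a 96-well plate held 19.5 μl of 2 μM kinase in 100 mM potassium phosphate pH 7.5, 150 mM NaCl, 10% glycerol and 5 × SYPRO Orange, and fluorescence was read from 25°C to 95°C at 0.05°C/s. The melting temperature shift is the mean of triplicates, taken against protein with DMSO alone after Boltzmann fitting.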

| SMILES | thermal shift delta Tm |
| --- | --- |
| CN1CCN(c2cccc(Nc3nc4c(-c5ccc(S(C)(=O)=O)cc5)cccn4n3)c2)CC1 | -0.02 °C |
| C[C@@H](NC(=O)c1ncnc(N)c1Cl)c1ncc(C(=O)Nc2cc(C(F)(F)F)c(Cl)cn2)s1 | 0.05 °C |
| N#CC(=C(/N)Sc1ccccc1N)/C(C#N)=C(\N)Sc1ccccc1N | 0.58 °C |
| Cc1cc(Nc2cc(N3CCN(C)CC3)nc(/C=C/c3ccccc3)n2)n[nH]1 | 0.9 °C |
| OCCn1cc(-c2ccc3c(c2)CC/C3=N\O)c(-c2ccncc2)n1 | 0.21 °C |
| COc1cc2c(c(OC)c1OC)-c1c(cc3c(c1OC)OCO3)CC(C)C(C)C2 (centres undefined) [Schisandrin B (Sch B)] | -0.17 °C |
| COc1cc(N2CCN(C)CC2)ccc1Nc1nccc(-c2cn(C)c3cnccc23)n1 | 0.44 °C |
| CN(c1ccccc1CNc1nc(Nc2ccc3c(c2)CC(=O)N3)ncc1C(F)(F)F)S(C)(=O)=O | 0.27 °C |
| CNC(=O)c1ccc(Nc2ncc(C(F)(F)F)c(NCc3nccnc3N(C)S(C)(=O)=O)n2)cc1 | 0.51 °C |
| O=C(O)c1ccc2c3c1cccc3c(=O)n1c3ccccc3nc21 | 1.19 °C |
| Cc1nc(Nc2n[nH]c3c2CN(C(=O)N[C@H](CN(C)C)c2ccccc2)C3(C)C)c2sccc2n1 | 0.02 °C |
| C[C@H]1[C@H](C)CC[C@]2(C(=O)O)CC[C@]3(C)C(=CC[C@@H]4[C@@]5(C)C[C@@H](O)[C@H](O)[C@@](C)(CO)[C@@H]5CC[C@]43C)[C@H]12 [Asiatic Acid] | 0.24 °C |
| COc1ccc(-c2cc3nccn3c(Nc3ncccc3C(N)=O)n2)cc1OC | 0.38 °C |
| O=C(NCc1ccccc1)c1csc(Nc2ccncn2)n1 [Thiazovivin] | -0.04 °C |

— the supplement of paper PMC9694430
